Sampled rows, rich in hits. Any-hit rate of the full collection: about 3.6%.
MITF TRPM1 HTS = MITF TRPM1 promoter activation in melanoma cells; SK-MEL-5 TRPM1-promoter luciferase, 24 h; % of positive control, neutral wells = 0; activation, % at 12.5 µM; 300,000 tested, 0.75% active;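 active = mean activation of at least 80% with every replicate also reaching 80%; inconclusive = mean reaches 80% but some replicate falls short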;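 note: 0% = neutral control wells and 100% = parthenolide positive control wells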
A3A deaminase = human APOBEC3A DNA deaminase inhibition; inhibition, % at 20 µM; AID 493011; recombinant A3A, FAM/TAMRA ssDNA deamination fluorescence; P31941; 330,000 tested, 0.41% active;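 active = at least 40% inhibition at 20 µM here, with at most 30% in a related deaminase screen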;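 note: plate controls were A3A with DMSO for no effect and wells lacking A3A enzyme for full effect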
A3G deaminase = inhibitors of human APOBEC3G DNA deaminase; Q9HC16; recombinant A3G, ssDNA deamination FAM/TAMRA fluorescence; inhibition, % at 20 µM; 330,000 tested, 0.28% active; AID 493012;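 active = inhibition of at least 40% at 20 µM, with no more than 30% in the related APOBEC3A deaminase screen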;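 note: plate controls were DMSO wells with A3G for no effect and wells lacking A3G enzyme for full effect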
Target sequence (Q9HC16 whole entry, looked up): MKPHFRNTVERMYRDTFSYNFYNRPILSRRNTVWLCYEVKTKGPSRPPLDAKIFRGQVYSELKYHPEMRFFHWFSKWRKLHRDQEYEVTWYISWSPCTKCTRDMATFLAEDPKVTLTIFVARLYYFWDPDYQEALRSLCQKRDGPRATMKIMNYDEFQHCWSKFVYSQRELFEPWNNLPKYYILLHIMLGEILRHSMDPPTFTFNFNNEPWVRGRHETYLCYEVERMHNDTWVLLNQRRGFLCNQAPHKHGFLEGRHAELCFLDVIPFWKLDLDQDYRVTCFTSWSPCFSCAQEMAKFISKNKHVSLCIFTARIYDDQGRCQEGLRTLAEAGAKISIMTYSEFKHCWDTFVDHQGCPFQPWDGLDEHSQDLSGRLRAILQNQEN
Wnt act = Wnt/beta-catenin pathway activation | Wnt/beta-catenin reporter cell assay, activator, plate reader | activation, % at 9.35 µM | 300,000 tested, 1.2% active; in the data active = activation above about 30%, passing the limit was not always enough; inconclusive = no clear call, values can overlap the other calls;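 note: 0% = neutral control wells and 100% = positive control wells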
PHOSPHO1 inh = inhibitors of human PHOSPHO1 phosphatase. Q8TCT1. recombinant PHOSPHO1, absorbance phosphatase assay. inhibition, % at 13.3 µM. 290,000 tested, 1.1% active. AID 1565; in the data active = inhibition above about 60%
Target sequence (Q8TCT1 whole entry, looked up): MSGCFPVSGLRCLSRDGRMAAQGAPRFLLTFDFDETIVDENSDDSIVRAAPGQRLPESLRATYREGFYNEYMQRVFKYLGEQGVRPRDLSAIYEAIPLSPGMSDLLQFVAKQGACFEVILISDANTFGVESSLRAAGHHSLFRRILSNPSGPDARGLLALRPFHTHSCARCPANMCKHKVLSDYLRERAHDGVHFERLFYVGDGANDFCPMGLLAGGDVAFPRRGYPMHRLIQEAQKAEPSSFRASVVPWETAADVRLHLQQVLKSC
esBAF inh = blocks esBAF chromatin remodeling in mouse ES cells | Bmi1-luciferase knock-in reporter, 24 h; 100% = twice the neutral-well signal | reporter increase, % at 12.5 µM | 350,000 tested, 2% active | AID 602393; in the data active = activation above about 40%; inconclusive = no clear call, values can overlap the other calls;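 note: 0% = median of the plate's neutral control wells and 100% = double that signal; a rise in the Bmi1 reporter signal indicates esBAF inhibition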
The depositor's hits bear a star; ? = inconclusive; / = no result given.

SMILES | MITF TRPM1 HTS | A3A deaminase | A3G deaminase | Wnt act | PHOSPHO1 inh | esBAF inh
CSc1ccc(-c2nnn(Cc3ccccn3)n2)cc1 | 63 | 3 | -1 | -1 | 18 | 51*
CCCCNc1ccc2c(c1)C1CC2CCN1C(=O)OCc1ccccc1 (stereo unspecified) | 125* | / | / | 11 | / | 100*
Fc1cccc(F)c1CSc1nc2ccccc2[nH]1 | 71 | 1 | -5 | / | -8 | 42*
N#C[C@H]1[C@H](c2ccccc2)[C@H](CO)N1C(=O)c1cccnc1 | / | / | / | / | / | 0
FC(F)(F)c1ccc(-c2n[nH]c(=S)o2)nc1 | -9 | -5 | -5 | 0 | -10 | -2
Cc1ccc(C)c(NC(=O)c2ccccc2NC(=O)C2CCCO2)c1 (stereo unspecified) | -2 | -6 | -5 | 60* | 34 | /
N#C/C(=N\Nc1ccc(Br)cc1)C(=N)N1CCOCC1 | 92* | -3 | -10 | 12 | 6 | 56*
O=C(Cc1ccccn1)NCC[C@@H]1CC[C@H](NC(=O)Nc2ccc(F)cc2)[C@H](CO)O1 | / | / | / | / | / | -7
O=C(Cc1ccccn1)N[C@@H]1CC[C@@H](CCNC(=O)c2cc(Cl)cc(Cl)c2)O[C@H]1CO | / | / | / | / | / | -1
Clc1ccc(Cc2noc(-c3cccs3)n2)cc1 | 112* | -2 | -7 | / | -6 | 63*
O=C(Nc1ccc(Cl)cc1)Nc1ccccc1C(=O)NCc1ccco1 | 25 | -2 | -7 | 40* | 0 | 18
COC(=O)c1ccc(NC(=O)c2cn(-c3cccc(C)n3)cn2)cc1 | 21 | / | / | 1 | 10 | 6
Cc1cc(C)cc(NC(=O)c2ccc3nc[nH]c3c2)c1 | 29 | -7 | -5 | 6 | -12 | 24
Cc1ccc(OCC(=O)NC(=S)Nc2ccc(Br)c(C)n2)cc1 | -18 | -5 | -5 | / | 84* | 2
O=C(NCCN1CCCC1)c1ccc(Cn2c(=S)[nH]c3cc4c(cc3c2=O)OCO4)cc1 | / | 5 | 12 | / | 71* | 4
CNC(=O)C[C@H]1CC[C@@H]2[C@H](COC[C@H](O)CN2Cc2ccncc2)O1 | / | / | / | / | / | -3
CO[C@H]1CN(C)C(=O)c2cc(NC(=O)c3ccccc3F)ccc2OC[C@H](C)N(C(C)=O)C[C@@H]1C | / | / | / | / | / | -4
Nc1ccc(-c2nc3ccccc3s2)cn1 | 39 | -5 | -8 | 38* | 13 | 13
COc1ccc(NC(=O)N(C)C[C@@H]2OCCCC[C@@H](C)Oc3ccc(N(C)C)cc3C(=O)N([C@@H](C)CO)C[C@@H]2C)cc1 | / | / | / | / | / | 5
COc1ccc(S(=O)(=O)N2CCN(CC(O)CN3CCOCC3)CC2)cc1 (stereo unspecified) | 0 | 0 | -4 | 53* | / | -12
c1ccc(-c2c3ccccc3nc3[nH]c4ccccc4c23)cc1 | -6 | 2 | 15 | / | 13 | 0
CC1CCCN(c2ccc(C(=O)NCC3CCCO3)cn2)C1 (stereo unspecified) | 54 | -4 | -7 | 8 | -22 | 50*
CNc1ccc(-c2cccc(CO)c2)cn1 | / | / | / | 11 | / | 41*
COc1ccc(NC(=S)N(CCc2ccc(OC)c(OC)c2)Cc2ccccn2)cc1 | -10 | 2 | -3 | 0 | 32 | 1
CCc1ccccc1NC(=S)Nn1cnnc1 | 7 | -1 | 0 | 0 | 61* | 3
SMILES | MITF TRPM1 HTS | A3A deaminase | A3G deaminase | Wnt act | PHOSPHO1 inh | esBAF inh
C[C@H](CO)N1C[C@H](C)[C@@H](CN(C)C)Oc2cc(C#Cc3ccncc3)ccc2S1(=O)=O | / | / | / | / | / | 4
COc1cccc(/C(C)=N/NC(=O)c2ccc(N(C)C)cc2)c1 | 73 | 2 | 0 | / | 17 | 53*
CCN(c1ccc(NC(=O)COC(=O)c2ccc(S(=O)(=O)N3CCCC3)cc2)cc1)C(C)C | -9 | 3 | -2 | 2 | 104* | 9
NC(=O)c1ccccc1NC(=O)/C=C/c1c(Cl)cccc1Cl | / | -3 | -6 | 28 | 20 | 33
Cn1c2ccccc2c(=O)c2ccc(NCc3ccc4c(c3)OCO4)cc21 | 20 | / | / | 6 | / | 44*
CCOc1ccccc1N1Cc2cc(C)c(C)cc2C1 | / | -1 | 0 | 4 | 26 | 46*
c1ccc(-n2ncc3c(NCc4cccs4)ncnc32)cc1 | / | 1 | -4 | 71* | -18 | 45*
Cc1noc(C)c1S(=O)(=O)N(C)C[C@H]1OCc2ccccc2-c2c(n(C)c3ccccc23)C(=O)N([C@H](C)CO)C[C@H]1C | / | / | / | / | / | 0
CC(C)NC(=O)N(C)C[C@H]1Oc2ccc(NS(C)(=O)=O)cc2C(=O)N([C@H](C)CO)C[C@H]1C | / | / | / | / | / | 4
CC(C)(C)C(=O)c1sc(Nc2ccccc2)nc1N | 122* | -1 | -4 | 0 | -3 | 57*
COc1ccc(NC(=O)N(C)C[C@@H]2OCCCC[C@@H](C)Oc3ccc(NS(=O)(=O)c4cn(C)cn4)cc3C(=O)N([C@H](C)CO)C[C@H]2C)cc1 | / | / | / | / | / | -2
CN(C)/C=N/c1sc2c(c1C#N)CCCCC2 | 72 | -1 | -3 | 7 | 4 | 54*
COc1ccc(NC(=O)CSc2ccccc2)c([N+](=O)[O-])c1 | ? | 1 | -6 | 4 | 22 | 57*
CC(=O)N(C)C[C@H]1Oc2ncc(-c3ccc(C)cc3)cc2C(=O)N([C@H](C)CO)C[C@H]1C | / | / | / | / | / | 0
CCn1c(-c2csc(-c3ccc(Cl)cc3)n2)n[nH]c1=S | 17 | -2 | -2 | -3 | 83* | 6
Cc1nn(-c2ccc(C(=O)O)cc2)c(N)c1-c1ccccc1 | 59 | 0 | -3 | 20 | 16 | 61*
C[C@H]1CN([C@@H](C)CO)C(=O)c2cc(/C=C/c3ccccc3)cnc2O[C@@H]1CN(C)C(=O)C1CCC1 | / | / | / | / | / | -2
O=C(NCc1ccccc1)c1cc2ccccc2o1 | 12 | 3 | 1 | / | 3 | 22
Nc1nnc(SCCCOc2ccc(F)cc2)s1 | 20 | -2 | 0 | 2 | 10 | 19
COCC(=O)N1[C@H](C#N)[C@@H](c2ccc(C3=CCCCC3)cc2)[C@@H]1CO | / | / | / | / | / | -7
O=C(c1ccccc1)n1ccc(-c2cnc(-c3ccccc3)s2)n1 | 43 | 1 | -3 | / | 0 | /
Fc1ccc(N/N=C/C=C/c2ccccc2)c(F)c1 | 46 | -3 | -3 | 12 | 4 | 51*
S=c1[nH]nc(COc2ccccc2)n1/N=C/C(Cl)=C/c1ccccc1 | / | 3 | 21 | / | 36 | /
Cc1cc(C(=O)CSc2nc3ccc(Cl)cc3[nH]2)c(C)n1C | 15 | 3 | 1 | / | 86* | 5
CNC[C@H]1Oc2ncc(Br)cc2C(=O)N([C@@H](C)CO)C[C@H]1C | / | / | / | / | / | -4
O=C(/C=C/c1cn(-c2ccccc2)nc1-c1cccnc1)N1CCCC1 | -29 | / | / | 6 | 29 | /
C[C@H](CO)N1C[C@H](C)[C@@H](CN(C)Cc2ccccc2)Oc2c(NS(=O)(=O)c3cccs3)cccc2C1=O | / | / | / | / | / | -2
Cc1cc(N)n2nc(C)c(-c3ccc(Cl)cc3)c2n1 | -3 | -4 | -3 | -2 | 17 | /
O=C(O)c1ccc(/C=N/N2CCN(c3ccccc3)CC2)cc1 | 35 | -2 | -3 | 6 | 24 | 42*
